{
  "source": "PubChem BioAssay (Tox21)",
  "note": "Inconclusive results are not listed. Unmarked numbers belong to inactive results. Active and inactive are the calls of the source. Calls follow the shape of the dose curve; as a rule, active = well fitted activation curve with a large enough effect; inconclusive = small, poorly fitted or top-dose-only effect; inactive = flat fitted curve, though single readings scatter. % is scaled to controls: 0 for no effect and ±100 for the full control effect.",
  "data": [
    {"test": "qHTS assay to identify small molecule phospholipidosis (PLD) inducers (AID 1259344)", "details": "HepG2 phospholipidosis, LipidTOX Red imaging, 24 h; series mostly up to 38.3 µM; PLD induction: at the top concentration", "in_short": "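HepG2 cells, 900/well, treated with compound plus LipidTOX Red for 24 h at 37 C; amiodarone positive and DMSO negative controls. Fixed with paraformaldehyde/Hoechst, then high-content imaging scored LipidTOX pit count and integrated intensity per well and per cell.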", "values": [
      {"smiles": "C(=C\\c1ccncc1)/c1ccccc1", "Potency": "inactive"},
      {"smiles": "NC(=O)[C@@H]1C[C@]2(NC(=O)NC2=O)c2cc(F)ccc2O1", "PLD induction": "-1.06%"},
      {"smiles": "C/C(=C(/CCO)SSCC1CCCO1)N(C=O)Cc1cnc(C)nc1N", "note": "(stereo not given)", "Potency": "inactive"},
      {"smiles": "CC/C(=C(/CC)c1ccc(OP(=O)(O)O)cc1)c1ccc(OP(=O)(O)O)cc1", "PLD induction": "5.02%"},
      {"smiles": "Cc1cn([C@H]2C[C@H](O)[C@@H](CO)O2)c(=O)[nH]c1=O", "PLD induction": "0.288%"},
      {"smiles": "C[C@H](NCCc1ccc(O)cc1)[C@H](O)c1ccc(O)cc1", "PLD induction": "-0.415%"},
      {"smiles": "C[N+]1(CCCCC[N+]2(C)CCCC2)CCCC1", "PLD induction": "-0.372%"},
      {"smiles": "CC(C)(O/N=C(\\C(=O)N[C@@H]1C(=O)N2C(C(=O)[O-])=C(C[n+]3ccccc3)CS[C@H]12)c1csc(N)n1)C(=O)O", "PLD induction": "-0.632% [at 15.5 µM]"},
      {"smiles": "COc1ccc(/C=N/NC(=O)c2ccncc2)c(C(=O)O)c1OC", "PLD induction": "-0.55%"},
      {"smiles": "COc1cc2c(cc1O)CCN[C@]21CS[C@@H]2c3c(OC(C)=O)c(C)c4c(c3[C@H](COC1=O)N1[C@@H]2[C@H]2c3c(cc(C)c(OC)c3O)C[C@@H]([C@@H]1O)N2C)OCO4", "Potency": "inactive"},
      {"smiles": "CCCC(CCC)C(=O)OC1C[C@H]2CC[C@@H](C1)[N+]2(C)C", "note": "(stereo not given in full)", "Potency": "inactive"},
      {"smiles": "FC(F)(F)C(F)(F)C(F)(F)C(F)(F)C(F)(F)F", "PLD induction": "0.286%"},
      {"smiles": "Cc1c(N)nc([C@H](CC(N)=O)NC[C@H](N)C(N)=O)nc1C(=O)N[C@H](C(=O)N[C@H](C)[C@@H](O)[C@H](C)C(=O)N[C@H](C(=O)NCCc1nc(-c2nc(C(=O)NCCCCN=C(N)N)cs2)cs1)[C@@H](C)O)[C@@H](O[C@@H]1O[C@@H](CO)[C@@H](O)[C@H](O)[C@@H]1O[C@H]1O[C@H](CO)[C@@H](O)[C@H](OC(N)=O)[C@@H]1O)c1cnc[nH]1", "Potency": "inactive"},
      {"smiles": "Nc1cc(Cl)c(NC2=NCCN2)c(Cl)c1", "PLD induction": "-0.309%"},
      {"smiles": "Cc1c(O)c(=O)ccn1C", "PLD induction": "0.0699%"},
      {"smiles": "Cc1cc(CC(C)CC(C)(C)C)n(O)c(=O)c1", "note": "(stereo not given) (tested in a mixture with another compound)", "PLD induction": "-0.0683%"},
      {"smiles": "O=C(O)CC(O)(CC(=O)O)C(=O)O", "PLD induction": "-0.895% [at 1.53 µM]"},
      {"smiles": "CC(C)NCC1CCc2cc(CO)c([N+](=O)[O-])cc2N1", "note": "(stereo not given)", "PLD induction": "0.619% [at 15.5 µM]"},
      {"smiles": "NC(N)=NCc1cccc(I)c1", "Potency": "inactive"},
      {"smiles": "CO/N=C(\\C(=O)N[C@@H]1C(=O)N2C(C(=O)O)=C(CSc3cnns3)CS[C@H]12)c1csc(N)n1", "PLD induction": "-0.543%"},
      {"smiles": "CC(=O)Nc1ccc(OC(C)=O)cc1", "PLD induction": "-0.15%"},
      {"smiles": "N[C@H](C(=O)O)[C@@H]1CC(Cl)=NO1", "PLD induction": "-1.19%"},
      {"smiles": "CCCCCCCC[N+](C)(C)CCCCCCCC", "Potency": "inactive"},
      {"smiles": "CC(CNC(=O)c1cccnc1)NC(=O)c1cccnc1", "note": "(stereo not given)", "PLD induction": "-0.161%"},
      {"smiles": "O=C(O)/C=C/C(=O)Nc1ccc(S(=O)(=O)Nc2nccs2)cc1", "PLD induction": "-0.251%"},
      {"smiles": "CCN(CC)CCn1c(=O)c(Cc2ccc(OC)cc2)nc2ccccc21", "PLD induction": "1.39% [at 7.66 µM]"},
      {"smiles": "O=C1CCC(c2ccc(-n3ccnc3)cc2)=NN1", "PLD induction": "-0.849%"},
      {"smiles": "Cc1cnc(C(=O)O)c[n+]1[O-]", "Potency": "inactive"},
      {"smiles": "O=C(O)[C@H]1CN(C/C=C/P(=O)(O)O)CCN1", "PLD induction": "0.469%"},
      {"smiles": "Nc1nc(/C(=C/CC(=O)O)C(=O)N[C@@H]2C(=O)N3C(C(=O)O)=CCS[C@H]23)cs1", "PLD induction": "-0.404%"},
      {"smiles": "O=C(O)Cc1nn(Cc2ccc(Br)cc2F)c(=O)c2ccccc12", "PLD induction": "-1.23%"},
      {"smiles": "CC[C@H](C)C(=O)O[C@H]1CCC=C2C=C[C@H](C)[C@H](CC[C@@H]3C[C@@H](O)CC(=O)O3)[C@H]21", "PLD induction": "-1.65%"},
      {"smiles": "CC1CCCC(C)N1NC(=O)c1ccc(Cl)c(S(N)(=O)=O)c1", "note": "(stereo not given)", "PLD induction": "-1.33% [at 15.5 µM]"},
      {"smiles": "CON=C1C[C@]2(C[C@@H]3C[C@@H](C/C=C(\\C)C[C@@H](C)/C=C/C=C4\\CO[C@@H]5[C@H](O)C(C)=C[C@@H](C(=O)O3)[C@]45O)O2)O[C@H](/C(C)=C/C(C)C)[C@H]1C", "Potency": "inactive"},
      {"smiles": "COc1c(O)cc2c(c1O)[C@@H]1O[C@H](CO)[C@@H](O)[C@H](O)[C@H]1OC2=O", "PLD induction": "-0.409% [at 15.5 µM]"},
      {"smiles": "CCOc1ccc(S(=O)(=O)O)c2cccnc12", "PLD induction": "-0.0145%"},
      {"smiles": "CCCCN(CCCC)C(=S)[S-].CCCCN(CCCC)C(=S)[S-].[Zn+2]", "PLD induction": "-1.43%"},
      {"smiles": "C=CCN1C(=O)C(CC(C)C)NC1=S", "note": "(stereo not given)", "Potency": "inactive"},
      {"smiles": "CCc1ncnc2cc(OC)c(OC)cc12", "PLD induction": "-0.157%"},
      {"smiles": "CCN(CC)CC#CCOC(=O)C(O)(c1ccccc1)C1CCCCC1", "note": "(stereo not given)", "PLD induction": "11.8%"}
    ]}
  ]
}
